# PAX8 reporter = inhibitors of PAX8-driven TPO luciferase reporter, primary screen, RMG-I cells, single concentration | SteadyGlo, 24 h | inhibition, % at 12.6 µM | 360,000 tested, 1.2% active;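 active = mean replicate inhibition at least 60% with every replicate also reaching 60%; inconclusive = only one of the two criteria is met; inactive = mean below 60% and not all replicates reaching 60%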;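 also: luciferase light reporting Pax8 driven TPO promoter activity; plate controls were median of neutral control wells for no effect and mitoxantrone controls for full effect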
# PGC1a acetyl inh = inhibitors of PGC1a acetylation signal, primary screen, cell-based, U2OS, AlphaScreen, inhibitor mode | AID 651687, 2012 | AlphaScreen anti-acetyl-lysine; with virally co-expressed GCN5 acetyltransferase | inhibition, % at 15.6 µM | 350,000 tested, 0.17% active;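 active = every replicate shows inhibition of at least 40%; inconclusive = mean inhibition at least 40% but some replicate below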;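 also: 0% = neutral control wells and 100% = positive control wells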
# LGR2 antag = inhibitors of bursicon-induced LGR2 CRE-luciferase signal, primary screen, cell-based, HEK293, CRE-luciferase reporter, bursicon stimulation; inhibition, % at 9.99 µM; bursicon-stimulated, 4 h; AID 720647, 2013; Drosophila bursicon receptor LGR2 (rickets); 380,000 tested, 0.35% active;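 active = drop in luminescence signal, shown as inhibition above about 50% in the replicate tests, limit read from the data, passing the limit was not always enough; inconclusive = probably only some replicates passing the limit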;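 also: agonist challenge used bursicon conditioned medium at about half maximal strength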
# SIRT5 block = SIRT5 desuccinylase inhibitors, primary screen, biochemical, fluorescence imaging, single point, set 5. NAD-dependent protein deacylase sirtuin-5, mitochondrial (Homo sapiens), Q9NXA8. 330,000 tested, 1.1% active. inhibition, % at 15 µM. Purified SirT5, succinyl-peptide AMC, trypsin-coupled fluorescence. AID 652115, 2013; in the data active = inhibition above about 15%; inconclusive = no clear call, values can overlap the other calls
# Target sequence (Q9NXA8 whole entry, looked up): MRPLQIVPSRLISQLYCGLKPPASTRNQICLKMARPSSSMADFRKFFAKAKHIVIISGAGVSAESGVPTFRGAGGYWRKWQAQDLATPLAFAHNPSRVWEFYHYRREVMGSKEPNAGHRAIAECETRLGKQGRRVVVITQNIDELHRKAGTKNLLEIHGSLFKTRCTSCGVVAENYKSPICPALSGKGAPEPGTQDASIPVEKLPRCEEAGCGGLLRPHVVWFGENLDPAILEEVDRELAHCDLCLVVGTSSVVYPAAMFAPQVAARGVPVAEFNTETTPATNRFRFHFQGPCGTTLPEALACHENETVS
# rRNA inh HTS = reduced GFP signal of wild-type E. coli, primary screen, bacterial rRNA inhibitor project, GFP/RFP fluorescence, OD600, single point | GFP signal change (wild-type ribosome), % (test concentration not listed) | 350,000 tested, 1.6% active | AID 720706, 2013 | E. coli WT GFP vs humanized-ribosome RFP mutants, 24 h; hits give low values; DMSO median 0, no signal -100;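 active = significant combined selectivity score with lowered wild-type GFP, culture density cut under 30%, mutant RFP and density less affected; inactive = any of these conditions unmet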
# EWS-Fli inh = EWS/Fli-driven NR0B1 reporter inhibitors, primary screen, A673 cells, NR0B1 luciferase, luminescence, MLPCN library; viability-normalised; inhibition, % at 12.6 µM; 350,000 tested, 0.67% active;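 active = mean inhibition of at least 50% after viability correction, with every replicate also passing that limit; inconclusive = mean reaches 50% but only one of two replicates passes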;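 also: firefly luciferase signal divided by Alamar Blue viability fluorescence both relative to DMSO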
# Active calls of the source: *; ? = inconclusive; . = not tested or not shown; ! = not active in a repeat. Hits are enriched below; roughly 3.4% of the tested compounds scored in any of these assays.
SMILES,PAX8 reporter,PGC1a acetyl inh,LGR2 antag,SIRT5 block,rRNA inh HTS,EWS-Fli inh
Cc1ccc(S(=O)(=O)Nc2cccc(-c3ccc(N4CCCCCC4)nn3)c2)cc1,-156,-7,-54,4,-23*,-79
C[C@H]1CN([C@@H](C)CO)C(=O)Cc2cc(NC(=O)Nc3ccc(F)cc3)ccc2O[C@@H]1CN(C)S(C)(=O)=O,-18,-3,-9,18*,0,-1
CN(C)c1ccc(C(=O)c2ccccc2)cc1,.,-6,.,.,.,.
Cc1cc(C)cc(OCCNC(=O)c2cc(S(=O)(=O)N3CCOCC3)ccc2F)c1,-5,-5,1,17*,-1,6
Cc1ccc(C(=O)CC(=O)c2ccccc2C)c(O)c1,-48,10,-10,1,-49,6
C[C@@H]1CN([C@@H](C)CO)C(=O)c2cccc(NC(=O)Nc3ccc(C(F)(F)F)cc3)c2O[C@H]1CN(C)S(C)(=O)=O,25,-3,15,0,-2,2
CCOc1ccc(C2CC=C(C(C)=O)CN2S(=O)(=O)c2ccc(C)cc2)cc1 (stereo not given),-5,-2,.,1,.,4
C[C@@H]1CCn2cc(nn2)COC[C@H](Cc2ccccc2)NC1=O,.,.,.,.,1,.
CCCC(O)C#Cc1cnc2c(c1)C(=O)N([C@H](C)CO)C[C@H](C)[C@H](CN(C)C(=O)NC(C)C)O2 (stereo not given in full),-4,-4,-11,-1,5,-11
CCCC(=O)N1CC2(C1)CN(Cc1ccc(Cl)cc1)[C@H](CO)c1[nH]c3cc(OC)ccc3c12,11,-7,15,-2,-6,9
CNC[C@@H](Cc1ccccc1)NC[C@@H](CC1CCCCC1)NCCCc1ccccc1,74*,-55,102*,-1,-54,44
Cc1ccc(C(=O)Nc2ccc(NC(=O)c3cccs3)cc2)cc1[N+](=O)[O-],-8,-6,.,1,12,-18
O=c1[nH]nc(-c2ccc(NCCCO)c([N+](=O)[O-])c2)c2ccccc12,3,59*,-29,3,-2,18
N=c1c2c(n(Cc3ccc(F)cc3)c3c1CCC3)CCC2,.,.,-3,-1,-29*,11
O=C(Nc1nc(-c2ccccn2)cs1)c1ccc(F)c(S(=O)(=O)N2CCOCC2)c1,84*,6,15,3,-9,8
C[C@@H]1CCCCO[C@@H](CN(C)Cc2ccc(Cl)c(Cl)c2)[C@H](C)CN([C@H](C)CO)C(=O)c2cc(NC(=O)Nc3ccc(C(F)(F)F)cc3)ccc2O1,91*,-10,-3,-3,0,-2
CCOC(=O)CN(C(=O)CSc1nnc(CNc2ccc(C)cc2C)n1CC)c1ccccc1,.,-5,.,.,.,.
COC(=O)c1c(F)c(F)c(N2CCOCC2)c(F)c1F,.,7,-7,.,.,.
CCCC#Cc1ccc2c(c1)O[C@@H](CN(C)C(=O)Nc1ccc(OC)cc1)[C@@H](C)CN([C@H](C)CO)S2(=O)=O,.,-11,19,6,-8,-1
C[C@@H]1CCCCO[C@H](CN(C)C(=O)Nc2ccc3c(c2)OCO3)[C@@H](C)CN([C@@H](C)CO)C(=O)c2cc(NC(=O)c3ccccc3)ccc2O1,-16,2,11,4,-1,-3
O=C(C[C@@H]1C=C[C@@H](NC(=O)c2ccncc2)[C@@H](CO)O1)Nc1ccccc1,.,1,4,3,4,-14
C[C@H](CO)N1C[C@H](C)[C@H](CN(C)Cc2ccc3c(c2)OCO3)Oc2ncc(-c3cc4ccccc4o3)cc2C1=O,.,.,10,.,6,.
Cc1ccc(CN(C)C[C@@H]2OCc3cnnn3CCCC(=O)N([C@H](C)CO)C[C@@H]2C)cc1,.,5,9,18*,0,7
CN(C)c1ccc(-c2ccnc3c2CC(C)(C(=O)NCc2ccccc2)O3)cc1 (stereo not given),35,.,26,.,.,61*
Fc1ccc(N=C2NN=C(c3cc(F)ccc3F)CS2)cc1,-101,.,-60,6,8,-124
SMILES,PAX8 reporter,PGC1a acetyl inh,LGR2 antag,SIRT5 block,rRNA inh HTS,EWS-Fli inh
COc1ccc2c3c([nH]c2c1)[C@@H](CO)N(C(=O)C1CCC1)CC31CCN(C(=O)c2ccccn2)CC1,-23,3,-6,-2,-3,-4
Cc1ccccc1NC(=O)COC(=O)CCC(=O)c1cccs1,.,.,-19,15*,3,-10
C[C@@H]1CN([C@H](C)CO)C(=O)c2cccc(NC(=O)C3CCOCC3)c2O[C@@H]1CN(C)Cc1ccc(Oc2ccccc2)cc1,4,-15,5,5,0,11
O=C(NC1CCCCC1)N1C[C@@H]2N[C@H](C1)C2c1ccc(-c2ccc(F)cc2)cc1 (stereo not given in full),105*!,-11,-19,.,-53,8
C[C@@H]1CN([C@H](C)CO)C(=O)c2cc(NC(=O)CCC(F)(F)F)ccc2O[C@@H](C)CCCCO[C@@H]1CN(C)Cc1ccc(Cl)c(Cl)c1,81*,9,8,13,2,-6
C[C@@H]1CCCCO[C@H](CN(C)Cc2ccc(C(F)(F)F)cc2)[C@H](C)CN([C@@H](C)CO)C(=O)c2cc(NC(=O)Nc3ccc4c(c3)OCO4)ccc2O1,84*,0,35,11,-1,3
O=C(c1cccnc1)N1CCCCN2[C@H](CO)[C@H](c3ccc(C#Cc4ccccc4)cc3)[C@@H]2C1,-7,1,.,.,.,18
OC(c1cc(-c2ccc(C(F)(F)F)cc2)nc(C(F)(F)F)c1)C1CCCCN1 (stereo not given),88*,-38,2,-3,-56,35
FC(F)(F)c1nnc2c(Sc3ccccc3)nc3ccc(Cl)cc3n12,113*,15,.,.,.,.
Cc1ccc(S(=O)(=O)NNC(=S)Nc2ccc(Cl)cc2)cc1,-11,.,-7,-4,-28*,7
CCN1C(=O)[C@@H]2[C@@H](c3ccc(-c4ccc(Cl)c(Cl)c4)c(OC)c3)N3CCC[C@@]3(C(=O)OC)[C@@H]2C1=O,70*,.,12,-2,-7,4
Nc1nc(Nc2ccccc2)nc(NCc2ccco2)c1[N+](=O)[O-],.,4,13,.,.,.
Cc1cc(C(C)(C)C)oc1C(=O)N(CC(=O)NC1CCCC1)c1ccc(F)cc1,.,-8,14,0,-6,11
COc1cc(NS(=O)(=O)c2ccc(Nc3nc(-c4cccc([N+](=O)[O-])c4)cs3)cc2)nc(OC)n1,7,-12,10,19*,-12,-14
